± gives the standard deviation of the averaged measurements.
Key:
[1] = test system: DLD1; assay: cell viability (CellTiter-Glo) relative to plate median (fraction of plate median); higher = more viable cells; settings: 5 µM; treatment time 24 h; reporter: 7TFP
In short: (§1)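 Per-well firefly luciferase or CellTiterGlo luminescence, normalised to the plate median, is what is reported. It was measured in colorectal cancer cells with stable lentiviral TCF/Wnt firefly luciferase reporters after a 24 h treatment with library compounds at a final 5 µM. The mean of two independent replicates is given.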

[2] = test system: HCT116; assay: as above; settings: 5 µM; treatment time 24 h; reporter: TCF4/Wnt
In short: as §1

[3] = test system: SW480; assay: as above; settings: 5 µM; treatment time 24 h; reporter: 7TFP
In short: as §1

[4] = test system: DLD1; assay: TCF/Wnt firefly luciferase reporter signal relative to plate median (fraction of plate median); higher = higher Wnt reporter signal; settings: 5 µM; treatment time 24 h; reporter: 7TFP
In short: as §1

[5] = test system: SW480; assay: as above; settings: 5 µM; treatment time 24 h; reporter: 7TFP
In short: as §1

Work on `N=C(NCCCCCCNC(=N)NC(=N)Nc1ccc(Cl)cc1)NC(=N)Nc1ccc(Cl)cc1` yielded a cell viability [1] of 0.952 ± 0.031, a cell viability [2] of 1.02 ± 0.11 and a cell viability [3] of 1.07 ± 0.028. For the same compound, the “TCF/Wnt firefly luciferase reporter signal” value [4] was 1.07 ± 0.021 and the “TCF/Wnt firefly luciferase reporter signal” value [5] was 0.851 ± 0.052.
`Nc1ncnc2c1ncn2[C@@H]1O[C@H](COP(=O)(O)O)[C@@H](O)[C@H]1O` gave a cell viability [1] of 0.958 ± 0.025, a cell viability [2] of 0.983 ± 0.081 and a cell viability [3] of 1.03 ± 0.059. The “TCF/Wnt firefly luciferase reporter signal” value [4] was 1.09 and the “TCF/Wnt firefly luciferase reporter signal” value [5] was 0.974 ± 0.12.
`O=c1cc(-c2ccc(O)cc2)oc2cc(O[C@@H]3O[C@H](CO)[C@@H](O)[C@H](O)[C@H]3O)cc(O)c12` was tested, and the cell viability [1] was 0.924 ± 0.044, the cell viability [2] was 1.06 ± 0.093 and the cell viability [3] was 1 ± 0.038. The “TCF/Wnt firefly luciferase reporter signal” value [4] was 1.02 ± 0.059 and the “TCF/Wnt firefly luciferase reporter signal” value [5] was 1.07 ± 0.078.
Work on `CCC(=O)O[C@@H]1[C@@H](OC2C(C)/C=C/C(=O)OC(C)C(CO[C@@H]3O[C@H](C)[C@@H](OC(=O)CC)[C@@H](OC)[C@H]3OC)C3OC3/C=C/C(=O)C(C)(O)CC2C)O[C@@H](C)C[C@H]1OC` (stereo not given in full) [Chalcomycin B] yielded a cell viability [1] of 1.04 ± 0.014, a cell viability [2] of 1.06 ± 0.064 and a cell viability [3] of 1.11 ± 0.071. For the same compound, the “TCF/Wnt firefly luciferase reporter signal” value [4] was 1.14 ± 0.12 and the “TCF/Wnt firefly luciferase reporter signal” value [5] was 0.972 ± 0.2.
`CSc1ccc2c(c1)N(CCC1CCCCN1C)c1ccccc1S2` (stereo not given) gave a cell viability [1] of 1.01 ± 0.048, a cell viability [2] of 1.02 ± 0.076 and a cell viability [3] of 1.115 ± 0.0071. The “TCF/Wnt firefly luciferase reporter signal” value [4] was 0.928 ± 0.039 and the “TCF/Wnt firefly luciferase reporter signal” value [5] was 0.895 ± 0.1.
With `COC(=O)[C@@H]1OC(=O)C2OC23[C@@]1(C)CCC1[C@]2(C)C(C[C@H](O)[C@]13C)C(C)(C)[C@H](OC(C)=O)C[C@@H]2OC(C)=O` (stereo partly drawn) [7beta-HYDROXY-7-DESACETOXYKHIVORINIC ACID, METHYL ESTER] the cell viability [1] was 1.01 ± 0.095, the cell viability [2] was 1.065 ± 0.0071 and the cell viability [3] was 1.05. For the same compound, the “TCF/Wnt firefly luciferase reporter signal” value [4] was 1.11 ± 0.18 and the “TCF/Wnt firefly luciferase reporter signal” value [5] was 1.03 ± 0.042.
Compound `CC(=O)O[C@@](C)(CCC=C(C)C)C1CC=C(C)CC1` (stereo not given in full) has a cell viability [1] of 0.974 ± 0.066, a cell viability [2] of 1.02 ± 0.021 and a cell viability [3] of 0.993 ± 0.067. For the same compound, the “TCF/Wnt firefly luciferase reporter signal” value [4] was 0.9845 ± 0.0021 and the “TCF/Wnt firefly luciferase reporter signal” value [5] was 1.08 ± 0.028.
With `Oc1ccc(/C=C/c2cc(O)cc(O)c2)cc1` the cell viability [1] was 0.995 ± 0.022, the cell viability [2] was 1.05 ± 0.042 and the cell viability [3] was 1.03 ± 0.098. The “TCF/Wnt firefly luciferase reporter signal” value [4] was 1.05 ± 0.05 and the “TCF/Wnt firefly luciferase reporter signal” value [5] was 0.891 ± 0.059.
Compound `CCCCCCCCCCCCCCCC(=O)OC/C=C(C)/C=C/C=C(C)/C=C/C1=C(C)CCCC1(C)C` has a cell viability [1] of 0.986 ± 0.048, a cell viability [2] of 1.07 ± 0.035 and a cell viability [3] of 0.9965 ± 0.0021. For the same compound, the “TCF/Wnt firefly luciferase reporter signal” value [4] was 0.885 ± 0.1 and the “TCF/Wnt firefly luciferase reporter signal” value [5] was 1.01 ± 0.073.
Work on `Oc1cc2c(cc1O)C(c1ccccc1)CNCC2` (stereo not given) yielded a cell viability [1] of 0.981 ± 0.019, a cell viability [2] of 0.944 ± 0.05 and a cell viability [3] of 0.934 ± 0.025. The “TCF/Wnt firefly luciferase reporter signal” value [4] was 1.08 ± 0.05 and the “TCF/Wnt firefly luciferase reporter signal” value [5] was 1.05 ± 0.064.
`C[n+]1cccc(C(=O)[O-])c1` showed a cell viability [1] of 1.03 ± 0.021, a cell viability [2] of 0.938 ± 0.0085 and a cell viability [3] of 1.01 ± 0.018. For the same compound, the “TCF/Wnt firefly luciferase reporter signal” value [4] was 1.15 ± 0.071 and the “TCF/Wnt firefly luciferase reporter signal” value [5] was 1.11 ± 0.092.
For `CC(C)[C@@H]1CC[C@@H](C)CC1=O`, the cell viability [1] was 1.01 ± 0.033, the cell viability [2] was 1.16 ± 0.11 and the cell viability [3] was 1.04 ± 0.028. For the same compound, the “TCF/Wnt firefly luciferase reporter signal” value [4] was 0.906 ± 0.087 and the “TCF/Wnt firefly luciferase reporter signal” value [5] was 0.904 ± 0.037.
In the case of `CC/C(=C(\c1ccccc1)c1ccc(OCCN(C)C)cc1)c1ccccc1`, the cell viability [1] is reported as 1.08 ± 0.05, the cell viability [2] is reported as 1.04 ± 0.064 and the cell viability [3] is reported as 1.05 ± 0.021. For the same compound, the “TCF/Wnt firefly luciferase reporter signal” value [4] was 0.872 ± 0.15 and the “TCF/Wnt firefly luciferase reporter signal” value [5] was 0.859 ± 0.14.
For `COC1=CC(=O)C(C(=O)c2ccccc2)=CC1=O`, the cell viability [1] was 0.965 ± 0.015, the cell viability [2] was 0.991 ± 0.028 and the cell viability [3] was 0.975 ± 0.028. For the same compound, the “TCF/Wnt firefly luciferase reporter signal” value [4] was 1.03 ± 0.09 and the “TCF/Wnt firefly luciferase reporter signal” value [5] was 1.04 ± 0.063.
